The text below walks through data of PubChem BioAssay.

The source made the active and inactive calls.

In assay [1] the test system is PRMT1 (protein arginine N-methyltransferase 1). Put plainly: PRMT1 binders on small-molecule microarrays, primary screen, biochemical, small-molecule microarray, 635 nm fluorescence (AID 1088).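 Also: binding of Prmt1 protein to compounds spotted on small-molecule microarray slides.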 To be noted: small-molecule microarray binding, higher = more signal.
Assay [2] is described as follows: yeast growth modulation, basal conditions, primary screen, YJM789 clinical isolate, OD600, 24 h (AID 1089).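 Also: growth of clinical yeast isolate S. cerevisiae YJM 789 seeded 1000 cells per well; test concentration not given here.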 As to conditions: S. cerevisiae YJM789 growth, higher = more signal, called active from +8 up or from −8 down.
A short description of assay [3]: fission yeast growth modulation, primary screen, strain 972, OD600, 24 h, no modulator (AID 1090).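 Also: basal condition with compound alone and no growth modifier present; test concentration not given here.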 As to conditions: S. pombe 972 growth, higher = more signal, called active from +8 up or from −8 down.
Assay [4] in a line: S. cerevisiae growth modulation with rapamycin, primary screen, strain BY4716, OD600, 96 h (AID 1091). Also: test concentration not given here. To be noted: higher = more signal, called active from +8 up or from −8 down.
Assay [5] deals with Torsin-1A-interacting protein 2 (Homo sapiens) (UniProt Q8NFQ8). Put plainly: LULL1 binders on small-molecule microarray, primary screen, cell lysate, human LULL1 lysate, 635/667 nm fluorescence (AID 1092).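 Also: probe is lysate of COS7 cells overexpressing human LULL1; score merges per-feature 667 nm fluorescence with signal-to-noise.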 As to conditions: hLULL1 lysate binding, 635 nm fluorescence, higher = more signal.
Chain of Torsin-1A-interacting protein 2 (Homo sapiens) (Q8NFQ8 whole entry, looked up): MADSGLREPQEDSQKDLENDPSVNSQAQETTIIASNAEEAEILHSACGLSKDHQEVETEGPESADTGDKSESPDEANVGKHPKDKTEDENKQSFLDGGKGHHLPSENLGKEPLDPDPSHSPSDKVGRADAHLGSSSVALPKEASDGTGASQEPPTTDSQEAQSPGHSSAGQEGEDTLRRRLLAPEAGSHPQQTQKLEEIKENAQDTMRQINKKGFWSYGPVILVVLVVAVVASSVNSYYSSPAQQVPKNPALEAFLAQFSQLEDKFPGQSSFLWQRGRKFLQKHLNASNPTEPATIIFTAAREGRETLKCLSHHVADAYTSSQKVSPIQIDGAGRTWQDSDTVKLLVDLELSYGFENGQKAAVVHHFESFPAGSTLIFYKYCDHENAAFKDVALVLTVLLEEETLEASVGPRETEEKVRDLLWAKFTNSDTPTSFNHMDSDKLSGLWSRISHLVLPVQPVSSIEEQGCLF
Assay [6] can be described thus: E. coli growth modulation, two-sided OD650, primary screen, E. coli filamentation project, strain DRC41, 24 h (AID 1093).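 Also: MC1000 strain lacking acrAB efflux and sulA so SOS filamentation is blocked; test concentration not given here.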 As to conditions: OD650, 24 h, higher = more signal, called active from +8 up or from −8 down.
A short description of assay [7]: small-molecule microarray binders of probe aLefty2, primary screen, biochemical, biotinylated probe, 635/667 nm fluorescence (AID 1094).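 Also: score merges spot fluorescence near 667 nm with spot signal-to-noise ratio.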 As to conditions: higher = more signal.
The test system of assay [8] is Noggin (protein binding on small-molecule microarray). Put plainly: Noggin binders on small-molecule microarray, primary screen, biochemical, 635/667 nm fluorescence (AID 1095).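 Also: score merges 667 nm feature fluorescence with signal to noise over triplicate slides.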 As to conditions: 635 nm fluorescence, higher = more signal.
Assay [9] addresses Neurogenic locus notch homolog protein 3 (Homo sapiens) (UniProt Q9UM47). Put plainly: NOTCH3 binders on small-molecule microarray, primary screen, biochemical, 635/667 nm fluorescence (AID 1096). As to conditions: NOTCH3 binding, 635 nm fluorescence, higher = more signal.
Assay [10] is described as follows: small-molecule microarray binders of probe aEGFR, primary screen, biochemical, biotinylated probe, 635/667 nm fluorescence (AID 1097).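 Also: probe is a biotinylated anti-EGFR antibody binding compounds printed on slides; score combines fluorescence near 667 nm and signal to noise of each spot.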 To be noted: higher = more signal.
Assay [11] has as its system Plasmodium falciparum Sir2 (PF13_0152, Sir2A). Put plainly: pfSir2 binders on small-molecule microarrays, primary screen, biochemical, small-molecule microarray, 635 nm fluorescence (AID 1098).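 Also: score merges spot fluorescence intensity with its signal-to-noise ratio.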 As to conditions: small-molecule microarray binding, fluorescence 635 nm; higher = more signal.
A short description of assay [12]: small-molecule microarray binders of probe aDKK1, primary screen, biochemical, biotinylated probe, 635/667 nm fluorescence (AID 1099).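 Also: score merges 667nm spot fluorescence with signal to noise across triplicate slides; reference of the scale not given here.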 To be noted: higher = more signal.
Assay [13] in a line: small-molecule microarray binders of probe aCHRDL2, primary screen, biochemical, biotinylated probe, 635/667 nm fluorescence (AID 1100). As to conditions: higher = more signal.
Assay [14] in a line: splicing luciferase reporter signal modulators, primary screen, spliceosome inhibition project, cell-based, HEK293, splice +/- reporter (AID 1101).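 Also: HEK293 cells carrying a splicing-competent luciferase reporter gene; test concentration not given here.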 As to conditions: luminescence, 24 h, higher = more signal, called active from +8 up or from −8 down. On the technique in general: In a reporter assay the amount or activity of a reporter protein is the signal.
For assay [15], the target named is Fibroblast growth factor 10 (Homo sapiens) (UniProt O15520). Put plainly: FGF10 binders on small-molecule microarrays, primary screen, biochemical, small-molecule microarray, 635 nm fluorescence (AID 1102). As to conditions: FGF10 binding, fluorescence 635 nm, higher = more signal.
Chain of Fibroblast growth factor 10 (Homo sapiens) (O15520 whole entry, looked up): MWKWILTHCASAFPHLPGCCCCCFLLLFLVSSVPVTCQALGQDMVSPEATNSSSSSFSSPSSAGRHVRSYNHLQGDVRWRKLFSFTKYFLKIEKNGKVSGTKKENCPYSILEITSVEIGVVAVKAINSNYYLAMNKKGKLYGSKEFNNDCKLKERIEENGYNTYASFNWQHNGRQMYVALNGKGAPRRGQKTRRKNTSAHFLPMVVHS
The subject of assay [16] is glycogen synthase kinase-3 (GSK3A per assay name; protocol says GSK3B). Put plainly: GSK3 binders on small-molecule microarrays, primary screen, biochemical, small-molecule microarray, 635 nm fluorescence, GSK3A (AID 1103). Also: the record names both GSK3A and GSK3B. As to conditions: small-molecule microarray binding, fluorescence 635 nm; higher = more signal.
Assay [17] has as its target Epidermal growth factor receptor (Homo sapiens) (UniProt P00533). Put plainly: EGFR binders on small-molecule microarrays, primary screen, biochemical, small-molecule microarray, 635 nm fluorescence (AID 1104).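 Also: score merges 667 nm emission intensity with spot signal to noise over triplicate slides.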 To be noted: EGFR binding, higher = more signal.
For assay [18], the target named is Follistatin-related protein 3 (Homo sapiens) (UniProt O95633). Put plainly: FSTL3 binders on small-molecule microarrays, primary screen, biochemical, small-molecule microarray, 635 nm fluorescence (AID 1105).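 Also: score merges emission near 667 nm and signal to noise per printed spot across three slides.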 To be noted: FSTL3 binding, higher = more signal.
Chain of Follistatin-related protein 3 (Homo sapiens) (O95633 whole entry, looked up): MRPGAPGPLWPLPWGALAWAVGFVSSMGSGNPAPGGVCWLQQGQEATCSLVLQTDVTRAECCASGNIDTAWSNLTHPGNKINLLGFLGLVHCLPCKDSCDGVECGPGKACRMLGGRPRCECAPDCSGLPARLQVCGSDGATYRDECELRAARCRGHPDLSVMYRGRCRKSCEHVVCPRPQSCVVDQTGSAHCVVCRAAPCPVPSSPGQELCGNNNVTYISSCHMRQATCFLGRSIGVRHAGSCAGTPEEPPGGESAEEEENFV
Assay [19] concerns the target Dickkopf-related protein 1 (Homo sapiens) (UniProt O94907). Put plainly: DKK1 binders on small-molecule microarrays, primary screen, biochemical, small-molecule microarray, 635 nm fluorescence scan (AID 1106).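 Also: score merges emission near 667 nm with signal to noise over three replicate slides.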 As to conditions: DKK1 binding, higher = more signal.
The subject of assay [20] is Inhibin beta A chain (activin A). Put plainly: INHBA (activin A) binders on microarrays, primary screen, biochemical, small-molecule microarray, 635 nm fluorescence scan (AID 1107).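 Also: mouse activin A protein probed at 4.33 µg/mL on printed slides; score merges bound-protein fluorescence near 667 nm with spot signal-to-noise.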 As to conditions: small-molecule microarray binding, higher = more signal.

Chain of Dickkopf-related protein 1 (Homo sapiens) (O94907 whole entry, looked up): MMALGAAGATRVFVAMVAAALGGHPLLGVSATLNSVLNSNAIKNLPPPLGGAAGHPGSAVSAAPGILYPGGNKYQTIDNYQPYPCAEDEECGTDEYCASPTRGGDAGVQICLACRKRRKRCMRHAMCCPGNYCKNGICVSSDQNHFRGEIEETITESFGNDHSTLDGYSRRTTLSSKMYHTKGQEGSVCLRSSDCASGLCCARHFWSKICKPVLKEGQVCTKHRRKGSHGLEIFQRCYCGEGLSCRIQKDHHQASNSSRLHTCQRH
Chain of Neurogenic locus notch homolog protein 3 (Homo sapiens) (Q9UM47 whole entry, looked up): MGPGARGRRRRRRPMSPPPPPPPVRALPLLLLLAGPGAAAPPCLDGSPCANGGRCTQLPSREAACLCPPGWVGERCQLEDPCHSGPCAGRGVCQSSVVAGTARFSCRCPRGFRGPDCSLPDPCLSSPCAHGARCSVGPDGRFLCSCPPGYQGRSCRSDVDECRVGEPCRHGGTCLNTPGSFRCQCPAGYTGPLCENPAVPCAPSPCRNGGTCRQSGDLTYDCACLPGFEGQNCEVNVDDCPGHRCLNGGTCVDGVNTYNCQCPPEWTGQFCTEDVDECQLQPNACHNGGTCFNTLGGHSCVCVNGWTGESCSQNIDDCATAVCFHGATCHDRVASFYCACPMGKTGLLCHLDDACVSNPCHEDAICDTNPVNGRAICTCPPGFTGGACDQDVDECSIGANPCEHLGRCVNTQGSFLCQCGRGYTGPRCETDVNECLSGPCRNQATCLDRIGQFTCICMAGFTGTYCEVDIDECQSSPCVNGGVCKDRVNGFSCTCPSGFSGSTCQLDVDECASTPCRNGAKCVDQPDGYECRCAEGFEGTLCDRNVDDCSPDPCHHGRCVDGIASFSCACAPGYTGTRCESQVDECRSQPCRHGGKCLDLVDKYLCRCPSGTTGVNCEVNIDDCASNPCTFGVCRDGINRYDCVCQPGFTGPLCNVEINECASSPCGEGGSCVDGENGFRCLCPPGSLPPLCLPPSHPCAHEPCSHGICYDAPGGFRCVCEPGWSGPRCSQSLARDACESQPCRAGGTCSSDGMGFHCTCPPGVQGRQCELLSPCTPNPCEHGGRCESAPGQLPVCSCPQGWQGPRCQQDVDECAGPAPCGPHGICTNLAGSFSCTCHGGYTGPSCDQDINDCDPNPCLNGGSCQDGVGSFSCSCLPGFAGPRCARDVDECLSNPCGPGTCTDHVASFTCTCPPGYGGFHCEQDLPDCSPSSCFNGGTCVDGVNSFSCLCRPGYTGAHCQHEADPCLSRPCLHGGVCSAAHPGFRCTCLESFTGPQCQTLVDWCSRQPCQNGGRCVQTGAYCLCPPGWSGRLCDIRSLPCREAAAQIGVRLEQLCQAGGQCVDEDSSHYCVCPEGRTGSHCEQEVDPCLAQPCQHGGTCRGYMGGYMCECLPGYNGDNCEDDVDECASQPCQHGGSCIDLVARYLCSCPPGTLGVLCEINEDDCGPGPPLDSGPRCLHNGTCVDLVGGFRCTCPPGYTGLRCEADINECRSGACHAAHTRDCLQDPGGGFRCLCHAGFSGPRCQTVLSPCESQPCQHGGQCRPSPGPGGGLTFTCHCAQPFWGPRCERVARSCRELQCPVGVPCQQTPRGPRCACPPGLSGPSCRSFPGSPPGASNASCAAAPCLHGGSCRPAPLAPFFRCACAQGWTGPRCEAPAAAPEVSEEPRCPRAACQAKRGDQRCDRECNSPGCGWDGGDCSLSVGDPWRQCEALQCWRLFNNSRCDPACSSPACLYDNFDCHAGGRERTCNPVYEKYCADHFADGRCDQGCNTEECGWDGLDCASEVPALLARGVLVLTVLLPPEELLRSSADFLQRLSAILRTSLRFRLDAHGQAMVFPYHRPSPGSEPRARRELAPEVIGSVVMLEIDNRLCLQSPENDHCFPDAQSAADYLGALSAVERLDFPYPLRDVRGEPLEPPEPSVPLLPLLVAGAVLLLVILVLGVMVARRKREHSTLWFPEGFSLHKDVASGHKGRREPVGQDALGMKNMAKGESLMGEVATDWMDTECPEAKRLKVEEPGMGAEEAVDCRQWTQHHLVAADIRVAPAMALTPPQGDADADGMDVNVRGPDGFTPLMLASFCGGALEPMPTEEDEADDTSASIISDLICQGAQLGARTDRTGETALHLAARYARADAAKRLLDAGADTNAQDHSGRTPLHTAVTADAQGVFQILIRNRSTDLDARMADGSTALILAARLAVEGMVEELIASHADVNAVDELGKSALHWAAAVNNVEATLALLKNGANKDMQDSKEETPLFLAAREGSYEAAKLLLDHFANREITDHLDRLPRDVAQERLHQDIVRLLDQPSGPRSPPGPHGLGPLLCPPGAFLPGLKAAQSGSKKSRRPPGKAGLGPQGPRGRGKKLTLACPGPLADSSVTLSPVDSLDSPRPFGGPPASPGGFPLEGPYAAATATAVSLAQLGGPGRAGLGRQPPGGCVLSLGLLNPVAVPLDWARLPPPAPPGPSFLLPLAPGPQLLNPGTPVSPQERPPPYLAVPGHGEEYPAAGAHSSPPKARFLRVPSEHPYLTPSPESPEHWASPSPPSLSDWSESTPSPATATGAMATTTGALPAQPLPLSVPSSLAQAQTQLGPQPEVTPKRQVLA
Chain of Epidermal growth factor receptor (Homo sapiens) (P00533 whole entry, looked up): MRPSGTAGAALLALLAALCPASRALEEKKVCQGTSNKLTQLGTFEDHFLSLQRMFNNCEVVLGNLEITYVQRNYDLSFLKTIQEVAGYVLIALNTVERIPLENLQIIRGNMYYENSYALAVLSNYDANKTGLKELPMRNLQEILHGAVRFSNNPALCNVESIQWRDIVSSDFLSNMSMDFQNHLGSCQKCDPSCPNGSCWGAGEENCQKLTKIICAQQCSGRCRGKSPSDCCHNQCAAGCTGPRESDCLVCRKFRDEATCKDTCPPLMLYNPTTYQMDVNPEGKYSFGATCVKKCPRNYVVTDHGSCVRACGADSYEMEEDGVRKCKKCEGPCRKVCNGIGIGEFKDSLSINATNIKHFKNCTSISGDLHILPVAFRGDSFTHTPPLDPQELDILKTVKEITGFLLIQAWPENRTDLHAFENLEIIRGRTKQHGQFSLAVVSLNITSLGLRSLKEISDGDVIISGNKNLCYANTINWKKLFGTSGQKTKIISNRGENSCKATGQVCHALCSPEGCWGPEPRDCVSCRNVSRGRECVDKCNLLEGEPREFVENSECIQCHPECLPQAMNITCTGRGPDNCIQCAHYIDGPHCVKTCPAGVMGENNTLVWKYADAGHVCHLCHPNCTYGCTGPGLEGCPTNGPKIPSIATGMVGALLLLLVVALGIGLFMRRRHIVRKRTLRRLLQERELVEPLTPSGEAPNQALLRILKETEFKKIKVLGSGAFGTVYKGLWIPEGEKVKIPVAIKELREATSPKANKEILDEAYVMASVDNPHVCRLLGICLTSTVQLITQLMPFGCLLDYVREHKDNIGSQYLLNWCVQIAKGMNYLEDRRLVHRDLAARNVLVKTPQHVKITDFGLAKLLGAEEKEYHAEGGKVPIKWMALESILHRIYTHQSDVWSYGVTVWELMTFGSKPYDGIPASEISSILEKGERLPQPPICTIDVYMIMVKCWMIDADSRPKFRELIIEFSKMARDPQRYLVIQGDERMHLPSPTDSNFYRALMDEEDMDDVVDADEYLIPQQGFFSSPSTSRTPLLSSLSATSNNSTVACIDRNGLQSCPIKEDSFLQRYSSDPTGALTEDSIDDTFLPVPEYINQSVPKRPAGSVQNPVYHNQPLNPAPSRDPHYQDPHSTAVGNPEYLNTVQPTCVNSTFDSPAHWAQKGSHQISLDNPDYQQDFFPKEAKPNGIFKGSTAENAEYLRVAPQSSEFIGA

On to `COCCOC(=O)N1C(=O)[C@@]2(c3cc(C#CC4(O)CCCCCC4)ccc31)[C@H](c1ccccc1OCCO)N1[C@H](c3ccccc3)[C@H](c3ccccc3)OC(=O)[C@H]1[C@@H]2C(=O)N1CCCCCCC1`, for which the composite z-score is 1.54 in assay [1]; 3.47 in assay [5]; 1.31 in assay [7]; 1.75 in assay [8]; 1.1 in assay [9]; -0.0351 in assay [10]. The composite z-score in assay [11] is 1.56; in assay [12], 2.22; in assay [13], 1.43; in assay [15] it was 0.846; in assay [16], 0.502; in assay [17] it was 0.638. Also, the composite z-score worked out at 1.5 in assay [18], 1.09 in [19] and 1.71 in assay [20]. Also, the z-score in [2] is 1.94 (inactive); in assay [3], 1.26 (inactive); in assay [4], 3.54 (inactive); in assay [6], 0.0805 (inactive); in assay [14], -0.901 (inactive).

In the case of `C=CCC(OC(C)=O)[C@@H]1[C@@H](N(Cc2cc3ccccc3o2)C(=O)c2ccc(-c3ccccc3)cc2)c2cc(OCCCO)ccc2N1C(=O)c1ccc2ccccc2n1` (stereo not given in full), the composite z-score in assay [1] was -0.766; in [5], 0.607; in assay [7], -0.072; in [8] it was 0.0917; in assay [9], -0.781; in [10], -0.0151. Besides, the composite z-score in [11] was -0.148; in assay [12] it was 0.0919; in assay [13] it was 0.51; in assay [15], -0.0302; in [16], -1.24; in [17], -0.0803. Moreover, the composite z-score is -0.205 in [18], 0.157 in assay [19] and 1.33 in [20]. The z-score in assay [2] was 0.806 (inactive); in [3] it was 0.0887 (inactive); in assay [4] it was 1.16 (inactive); in [6] it was 0.859 (inactive); in assay [14], -0.0569 (inactive).

As to `CCCCC(O)C1C=CC2C(=O)N(C)C(=O)C2N1Nc1ccccc1` (stereo not given), the composite z-score in assay [1] is 0.24; in assay [5] it was 3.13; in assay [7], -0.013; in assay [8] it was -0.649; in assay [9], 0.51; in assay [10] it was -0.143. In addition, the composite z-score is 0.236 in assay [11]; 0.304 in assay [12]; 0.411 in assay [13]; 0.191 in assay [15]; -0.0703 in [16]; -0.319 in assay [17]. The figures for the composite z-score in assay [18], in assay [19] and in [20] were 0.0934, -0.8 and 1.24, respectively. The z-score in [2] is 0.763 (inactive); in assay [3], 0.555 (inactive); in assay [4], 1.99 (inactive); in assay [6], -1.26 (inactive); in assay [14], 0.94 (inactive).

For `[N-]=[N+]=NCc1ccccc1C[C@]1(C(=O)N2CCCCC2)N=C(c2ccc(OCCCO)cc2)O[C@H]1c1ccccc1`, the composite z-score in assay [1] is 0.762; in assay [5], 2.46; in [7] it was 0.124; in assay [8], 0.0914; in [9], 0.344; in assay [10], -0.125. Moreover, the composite z-score in assay [11] is 0.92; in assay [12], 0.484; in [13], 0.769; in [15], 0.567; in assay [16] it was 0.568; in assay [17] it was -0.761. The composite z-score in assay [18] was -0.278; in assay [19], -0.64; in assay [20], 0.55. The z-score in assay [2] was 0.202 (inactive); in [3], -1.1 (inactive); in assay [4] it was 22.5 (active); in assay [6], 1.31 (inactive); in assay [14], -0.44 (inactive).

As for `COc1ccc(C(O)C2C=CC3C(=O)N(C)C(=O)C3N2Nc2ccc([N+](=O)[O-])cc2[N+](=O)[O-])cc1OCc1ccccc1` (stereo not given), the composite z-score turned out to be 1.35 in assay [1]; 2.96 in assay [5]; 0.468 in [7]; 0.0404 in [8]; 1.06 in assay [9]; 0.349 in [10]. In addition, the composite z-score stood at 0.994 in assay [11]; 1.23 in assay [12]; 1.24 in assay [13]; 0.895 in assay [15]; 0.858 in assay [16]; 0.0333 in assay [17]. For the same molecule, the values for the composite z-score in assay [18], in [19] and in [20] were 0.84, -0.508 and 0.718, respectively. Besides, the z-score in assay [2] was 0.932 (inactive); in [3], 1.01 (inactive); in assay [4] it was 0.839 (inactive); in [6], -0.636 (inactive); in [14], 1.16 (inactive).

For `COc1ccc([Si](C)(C)[C@H]2[C@H](CC(=O)N3Cc4ccccc4C[C@H]3CO)O[C@@]3(C(=O)N(Cc4cccc(N5C(=O)c6cccc7cccc5c67)c4)c4ccccc43)[C@@H]2C)cc1`, the composite z-score in [1] was 1.56; in [5] it was 2.14; in assay [7], -0.173; in [8], 1.57; in [9], 1.13; in assay [10], -0.122. Moreover, the composite z-score in assay [11] was 1.63; in [12], -0.37; in [13], -0.151; in assay [15], 1.31; in assay [16], 0.627; in [17] it was 0.774. For the same molecule, the values for the composite z-score in [18], in [19] and in assay [20] were 1.28, 0.948 and 1.2, respectively. In addition, the z-score in [2] was -0.0979 (inactive); in assay [3], 0.39 (inactive); in [4] it was 1.77 (inactive); in assay [6], -0.0872 (inactive); in assay [14], -1.87 (inactive).

For `C=C(COC)/C(=C/C[C@H](OC(=O)c1ccncc1)c1cccc(OCCO)c1)c1cnc2ccccc2c1`, the composite z-score in assay [1] was 1.54; in assay [5], 1.75; in assay [7], 0.0333; in [8], 1.53; in assay [9], 1.03; in assay [10], -0.0025. Further, the composite z-score in assay [11] came to 0.691; in [12], 0.199; in [13] it was 0.293; in assay [15], 1.05; in assay [16], 1.3; in assay [17] it was 0.855. The composite z-score came to 1.45 in assay [18], 0.938 in [19] and 1.2 in assay [20]. The z-score in [2] is -2.15 (inactive); in [3] it was -0.677 (inactive); in assay [4] it was 0.0694 (inactive); in [6] it was -0.0055 (inactive); in [14], 0.0664 (inactive).

As for `COC(=O)[C@@]1(Cc2ccc(OC)cc2)[C@@H]2[C@@H](CC(=O)[C@H]2CC(=O)C(=O)N2CCCC2)CN1C(=O)c1ccccc1`, the composite z-score was 0.281 in assay [1]; 2.6 in assay [5]; 1.76 in assay [7]; 0.156 in assay [8]; 1.09 in assay [9]; 1.26 in [10]. In addition, the composite z-score is 1.66 in [11]; 2.76 in assay [12]; 1.21 in assay [13]; 1.44 in assay [15]; 1.07 in assay [16]; 0.725 in assay [17]. Besides, the figures for the composite z-score in [18], in [19] and in assay [20] were 0.868, 0.823 and 0.846, respectively. Further, the z-score is -0.347 (inactive) in assay [2]; 0.304 (inactive) in [3]; -0.0364 (inactive) in assay [4]; -0.455 (inactive) in assay [6]; -2.69 (inactive) in assay [14].

In the case of `C=CCOC(=O)[C@H]1[C@@H]2C(=O)O[C@@H](c3ccccc3)[C@@H](c3ccccc3)N2[C@@H](c2ccc(OCCOC(=O)[C@H]3C[C@H]4C(=O)NCC(=O)N4[C@H]3c3ccc(O)cc3)cc2)[C@]12C(=O)Nc1ccc(I)cc12`, the composite z-score in assay [1] is 1.3; in assay [5] it was 0.871; in assay [7], -0.148; in assay [8], 0.895; in assay [9], 0.672; in assay [10] it was -0.0531. Also, the composite z-score in [11] was 1.41; in assay [12], -0.144; in assay [13], -0.335; in assay [15], 0.669; in assay [16] it was 0.821; in assay [17], 0.63. Further, the composite z-score was 0.915 in assay [18], 1.12 in assay [19] and 0.236 in assay [20]. Also, the z-score in [2] is 0.203 (inactive); in [3] it was 0.629 (inactive); in [4], 4.17 (inactive); in assay [6] it was 0.47 (inactive); in assay [14], 0.0882 (inactive).
